According to PubChem BioAssay (NCATS):
Several values for one entry are separate records, joined by “and”; a condition that tells them apart may be missing. Equal entries are not always repeated. Records with an inconclusive call do not appear. Values without a mark were called inactive. Activity calls are given as the source filed them. Calls come from the whole dose curve; as a rule, active = well fitted cell-killing curve with a large enough effect; inconclusive = small, poorly fitted or top-dose-only effect, or effect the other way; inactive = flat fitted curve, though single readings scatter.

System: CAOV3
Assay: Primary qHTS to identify gynecologic anti-cancer compounds using libraries of approved drugs and bioactive compounds (AID 1345084); note: nearly all actives have a fitted effect of over 55% in size
Conditions: Gynecologic cancer cell panel viability, ATPlite luminescence, 48 h; series mostly up to 57.5 µM; activity change, negative = cytotoxicity: at the top concentration
Text: National Center for Advancing Translational Sciences [NCATS] Assay Overview: Chemotherapeutic drug responses vary from cancer to cancer and from patient to patient. These variations could be caused by a number of factors including patient genomic background, tumor mutations, tumor heterogeneity, and aspects of drug treatment. Chemotherapeutic drug resistance is also a common issue and can lead to ineffective treatment and patient death. Here we have profiled the cell killing effects of thousands of compounds to characterize the responses in three gynecological cancers, identify cancer-selective compounds, and understand the diversity of responses to these compounds from pan-cancer suppressors to single cell line selective compounds. In this assay, we screened a 7,914 compound drug library that included approved drug and bioactive compounds in six ovarian, three cervical, and […] placental cancer cell lines using the ATPlite assay for cell viability. […] The cervical cancer cell lines included HeLa, Ca Ski, and C-33 A. The placental cancer cell lines included JEG-3. HEK 293T cells were used as the control cell line to determine the selectivity index. ATPlite is a luminescence based assay reliant on the conversion of a luciferase substrate to light in the presence of ATP. As a cytotoxic compound will suppress growth and decrease the number of cells, the concentration of ATP will decrease, and less light signal will be detected in the well.
Assay Protocol Summary: 1,000 cells in 4 uL of media were dispensed into white, solid bottom 1536-well plates using a Multidrop Combi (Thermo Scientific). The Assay plates were incubated for 16 hours at 37 C with 5% CO2 in assay plates, followed by the addition of 23 nL of DMSO or drug dissolved in DMSO. Each compound was assayed in five concentrations (0.092, 0.46, 2.3, 11.5, and 57.5 uM), using the automated Wako 1536 Pin Tool workstation and incubated at 37 C with 5% CO2 48 hours. 4 uL of ATPlite, the ATP monitoring reagent, was then added to the each well of the assay plates using the Multidrop Combi reagent dispenser followed by incubation for 15 minutes at room temperature. The resulting luminescence was measured using the ViewLux plate reader.
% is set by controls: 0 for no effect and ±100 for the full control effect; potency is the fitted concentration of half-maximal effect.

| SMILES | Potency | activity change, negative = cytotoxicity |
| --- | --- | --- |
| COC(=O)C1=C(C)NC(C)=C(C(=O)O[C@@H]2CCCN(Cc3ccccc3)C2)[C@@H]1c1cccc([N+](=O)[O-])c1 | inactive | – |
| CC/C(=C(/CC)c1ccc(O)cc1)c1ccc(O)cc1 | – | -0.632% |
| O=S1(=O)c2cccc3cccc(c23)N1CCCN1CCN(c2ccc(F)cc2)CC1 | – | -10.6% |
| Cc1onc(-c2c(Cl)cccc2Cl)c1C(=O)N[C@@H]1C(=O)N2[C@@H]1SC(C)(C)[C@@H]2C(=O)O | inactive | – |
| C[C@H](CCC(=O)O)[C@H]1CC[C@H]2[C@@H]3C(=O)C[C@@H]4CC(=O)CC[C@]4(C)[C@H]3CC(=O)[C@]12C | – | -8.73% |
| Oc1ccc(Cl)c2cccnc12 | – | 35.4% |
| Cc1cc2c(cc1CC(=O)c1sccc1S(=O)(=O)Nc1onc(C)c1Cl)OCO2 | inactive | – |
| c1ccc(CNCCNCc2ccccc2)cc1 | – | 6.98% |
| CC(=O)OCC(=O)[C@@]1(O)[C@H](C)C[C@H]2[C@@H]3CCC4=CC(=O)C=C[C@]4(C)[C@@]3(F)[C@@H](O)C[C@@]21C | inactive | – |
| CC(=O)O[C@]1(C(C)=O)CC[C@H]2[C@@H]3C[C@H](C)C4=CC(=O)CC[C@]4(C)[C@H]3CC[C@@]21C | inactive | – |
| NC[C@H]1O[C@H](O[C@H]2[C@H](O[C@@H]3O[C@H](CO)[C@@H](O)[C@H]3O)C(O)[C@H](N)C[C@@H]2N)[C@H](N)[C@@H](O)[C@@H]1O (stereo not given in full) | – | -25.7% [at 11.6 µM] |
| Nc1ccn([C@@H]2O[C@H](CO)[C@@H](O)C2(F)F)c(=O)n1 | 631 nM (active) and 1.12 µM (active) | – |
| Cc1cc(N)c2cc(NC(=O)Nc3ccc4nc(C)cc(N)c4c3)ccc2n1 | – | -6.58% |
| Cc1ncc(CSSCc2cnc(C)c(O)c2CO)c(CO)c1O | – | 10.6% |
| CCOC(=O)COc1ccc2c(C)c(CCN(CC)CC)c(=O)oc2c1Cl | – | -18.2% |
| Cc1nc2n(c(=O)c1CCN1CCC(c3noc4cc(F)ccc34)CC1)CCC[C@H]2O | inactive | – |
| CC1(C)O[C@@H]2[C@@H](CO[C@@]3(COS(N)(=O)=O)OC(C)(C)O[C@@H]23)O1 | – | 5.15% |
| C[C@]12C=CC(=O)C=C1CC[C@@H]1[C@@H]2[C@@H](O)C[C@@]2(C)[C@H]1CC[C@]2(O)C(=O)CO | – | 3.21% |
| CC(C)(C)CC(C)(C)c1ccc(O)c(Cc2ccc(Cl)cc2Cl)c1 | – | -27.1% |
| COc1c2occc2c(OC)c2c(=O)cc(C)oc12 | – | 6.77% |

| SMILES | Potency | activity change, negative = cytotoxicity |
| --- | --- | --- |
| C=C(CC)C(=O)c1ccc(OCC(=O)O)c(Cl)c1Cl | – | -7.2% |
| OC(CCN1CCCCC1)(c1ccccc1)c1ccccc1 | – | 4.68% |
| COc1cc(OC)cc(OC)c1 | – | -4.6% |
| C[C@@H](CN(C)C)CN1c2ccccc2Sc2ccccc21 | – | -23.4% |
| O=C(O)CCCCC(=O)O | – | 11% |
| Oc1ccc(Cl)cc1Sc1cc(Cl)ccc1O | – | 2.27% |
| COc1cc(-c2ccc(=O)[nH]n2)ccc1OC(F)F | – | -14.9% |
| Cc1ccc(O)c2ncccc12 | – | 6.05% |
| Cc1c(C(C)C)c(=O)n(-c2ccccc2)n1C | – | 1.58% |
| CCC(C(=O)OCCN(CC)CC)c1ccccc1 (stereo not given) | – | -4.59% |
| CCCSS/C(CCO)=C(\C)N(C=O)Cc1cnc(C)nc1N | – | -16.9% |
| CCCCCC=CCC=CCCCCCCCC(=O)OCC | – | -6.27% |
| CCCC(=O)O[C@]1(C(=O)CO)CC[C@H]2[C@@H]3CCC4=CC(=O)CC[C@]4(C)[C@H]3[C@@H](O)C[C@@]21C | 3.55 µM (active) | – |
| c1ccc(-c2ccc(C(c3ccccc3)n3ccnc3)cc2)cc1 (stereo not given) | – | -7.47% |
| NC(CO)(CO)CO | – | -2.76% |
| CC(=O)OCC(=O)[C@@]12N=C(C)O[C@@H]1C[C@H]1[C@@H]3CCC4=CC(=O)C=C[C@]4(C)[C@H]3[C@@H](O)C[C@@]12C | – | -0.496% |
| O=C1OC(c2ccc(O)cc2)(c2ccc(O)cc2)c2ccccc21 | – | 16.7% |
| CC(Cc1ccccc1)(NC(=O)CN)c1ccccc1 (stereo not given) | – | 0.4% |
| Oc1c(Cl)cc(Cl)cc1Sc1cc(Cl)cc(Cl)c1O | – | 14.6% |
| COc1cc2c(cc1OC)[C@@H]1CC(=O)[C@@H](CC(C)C)CN1CC2 | – | -7.38% |
